Among the data in PubChem BioAssay (NCI) are growth values, retold here.

The panel holds about 83,000 compounds, 20% with a hit somewhere; the sample as a whole holds those more often.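 A percent growth of 40 corresponds to 60% growth inhibition; 0 means no net growth; -100 means all cells died. Active threshold: below 10.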 Values without a mark were called inactive. Activity calls are given as the source filed them.

Among the test systems are HCT-15 colon; HT29 colon; SNB-75 CNS; SNB-19 CNS; U251 CNS; PC-3 prostate; SK-MEL-5 melanoma; LOX IMVI melanoma; SK-MEL-28 melanoma; SK-MEL-2 melanoma; SN12C renal; UO-31 renal; TK-10 renal; ACHN renal; CAKI-1 renal; A498 renal; MOLT-4 leukemia; EKVX NSCLC; CCRF-CEM leukemia; UACC-62 melanoma.
What all share (experiment): NCI-60 one-dose screen, 48 h (100 = growth as untreated, 0 = no growth, -100 = all killed)
Conditions in all cases: 10 µM unless noted

For the compound `FC(F)(F)c1ccc(-c2cnc(-c3nn[nH]n3)nc2NC2CCCCCC2)cc1`, the growth in the test on HCT-15 colon was 38.7% [50 µM]; in the test on HT29 colon, 66.8% [50 µM]; in the test on SNB-75 CNS, 93.7% [50 µM]; with SNB-19 CNS, 41.3% [50 µM]; in the test on U251 CNS, 33.8% [50 µM]; with PC-3 prostate, 28.5% [50 µM]. Also, the growth was 71% [50 µM] in the test on SK-MEL-5 melanoma; 41.6% [50 µM] in the test on LOX IMVI melanoma; 74.1% [50 µM] with SK-MEL-28 melanoma; 47.3% [50 µM] in the test with SK-MEL-2 melanoma; 50.9% [50 µM] in the test with SN12C renal; 38.2% [50 µM] in the test on UO-31 renal. In addition, the growth in the test on TK-10 renal was 105% [50 µM]; with ACHN renal, 68.9% [50 µM]; in the test on CAKI-1 renal, 36.8% [50 µM]; in the test with A498 renal, 61.5% [50 µM]; in the test with MOLT-4 leukemia it was 25.4% [50 µM].
As to `Cc1sc2nc(NCc3ccccc3)[nH]c(=O)c2c1C`, the growth in the test on HCT-15 colon is 33.2%; in the test with HT29 colon, 13.3%; in the test on SNB-75 CNS, 46.1%; with SNB-19 CNS, 69%; in the test on U251 CNS it was 30.8%; in the test with PC-3 prostate, 48.1%. Besides, the growth in the test with SK-MEL-5 melanoma was 45.5%; in the test on LOX IMVI melanoma it was 53%; in the test on SK-MEL-28 melanoma, 69.5%; in the test on EKVX NSCLC, 70.3%; with SN12C renal, 68.5%; with UO-31 renal it was 74.6%. Moreover, the growth was 67% with TK-10 renal; 84% with ACHN renal; 48.9% in the test on A498 renal; 58.9% in the test with CCRF-CEM leukemia; 44% in the test on MOLT-4 leukemia.
Take `COc1cc2c(cc1OC)C(CC1(O)CCCCC1)N(S(=O)(=O)c1ccc(C)cc1)CC2` (stereo not drawn): the growth in the test on HCT-15 colon was 22.7% [100 µM]; in the test on HT29 colon, 21.1% [100 µM]; in the test with SNB-75 CNS, 40.8% [100 µM]; in the test with SNB-19 CNS it was 48.9% [100 µM]; in the test with U251 CNS, 34.1% [100 µM]; in the test on PC-3 prostate it was 2.56% [100 µM] (active). The growth in the test on SK-MEL-5 melanoma is 18.7% [100 µM]; in the test on LOX IMVI melanoma it was 29.3% [100 µM]; with SK-MEL-28 melanoma, 55% [100 µM]; in the test on SK-MEL-2 melanoma, 6.69% [100 µM] (active); in the test with SN12C renal, 42.3% [100 µM]; with UO-31 renal it was 25.8% [100 µM]. Besides, the growth in the test on TK-10 renal was 40.9% [100 µM]; in the test with ACHN renal, 18.5% [100 µM]; with CAKI-1 renal, 22% [100 µM]; in the test on A498 renal, 0.608% [100 µM] (active); in the test with MOLT-4 leukemia it was 3.12% [100 µM] (active).
As for `O=C(N/N=C/c1cccc([N+](=O)[O-])c1)c1ccc(Br)o1`, the growth was 127% in the test with HCT-15 colon; 105% with HT29 colon; 98.5% with SNB-75 CNS; 83.5% in the test with SNB-19 CNS; 110% in the test with U251 CNS; 97.3% with SK-MEL-5 melanoma. Moreover, the growth in the test on UACC-62 melanoma was 102%; with LOX IMVI melanoma, 112%; with SK-MEL-28 melanoma it was 133%; in the test on SK-MEL-2 melanoma it was 103%; in the test on EKVX NSCLC it was 103%; with SN12C renal it was 142%. In addition, the growth was -25.2% (active) in the test with UO-31 renal; 129% with TK-10 renal; 156% in the test with ACHN renal; 98.3% in the test with CAKI-1 renal; 78.2% in the test with CCRF-CEM leukemia; 132% with MOLT-4 leukemia.
As to `Cc1cc(C)nc(NS(=O)(=O)c2ccc(Nc3nc4nc(SCc5ccccc5)nc(-c5ccc(O)cc5)c4c(=O)[nH]3)cc2)n1`, the growth in the test on HCT-15 colon was 109%; in the test on HT29 colon, 123%; with SNB-75 CNS it was 88.3%; in the test with SNB-19 CNS it was 74.9%; in the test on PC-3 prostate, 67.7%; with SK-MEL-5 melanoma it was 99.5%. In addition, the growth with UACC-62 melanoma is 83.5%; with LOX IMVI melanoma, 101%; in the test with SK-MEL-28 melanoma, 86.3%; in the test on SK-MEL-2 melanoma, 92%; in the test with EKVX NSCLC, 96%; in the test on SN12C renal, 102%. The growth with UO-31 renal was 97%; with TK-10 renal it was 105%; with ACHN renal, 104%; in the test with CAKI-1 renal, 85.9%; in the test with A498 renal, 90.7%; in the test with CCRF-CEM leukemia, 71.2%. For the same compound, the growth with MOLT-4 leukemia was 73.8%.
On to `CCCCCCCCCCN1CCC(N2CCCCC2)CC1`, for which the growth was -5.57% (active) in the test on HCT-15 colon; -38.9% (active) in the test on HT29 colon; -47.8% (active) in the test on SNB-75 CNS; 28.2% in the test on SNB-19 CNS; 4.67% (active) in the test with U251 CNS; 16% with PC-3 prostate. In addition, the growth in the test with SK-MEL-5 melanoma was -96.9% (active); with LOX IMVI melanoma, -72.8% (active); in the test with SK-MEL-28 melanoma, -29.1% (active); with SK-MEL-2 melanoma, -19.9% (active); in the test on EKVX NSCLC it was 37.4%; in the test with SN12C renal, 45.4%. Also, the growth in the test with UO-31 renal was -86.7% (active); in the test on TK-10 renal, 25.2%; with ACHN renal, 38.2%; with CCRF-CEM leukemia, 6.95% (active); with MOLT-4 leukemia it was -26% (active).
In the case of `O=[N+]([O-])c1cc([N+](=O)[O-])c(N2CCCC2)cc1NN=C(c1ccc(O)cc1)c1ccc(O)cc1`, the growth with HCT-15 colon was 46.9%; in the test with HT29 colon it was 78.2%; with SNB-75 CNS it was 71.8%; in the test on SNB-19 CNS, 37.3%; in the test on U251 CNS it was 68.5%; with SK-MEL-5 melanoma, 18.8%. Also, the growth in the test on LOX IMVI melanoma was 41.6%; in the test on SK-MEL-28 melanoma, 97.1%; with SK-MEL-2 melanoma, -47.6% (active); in the test with EKVX NSCLC, 90.5%; in the test on SN12C renal, 128%; in the test on UO-31 renal it was -78.1% (active). For the same compound, the growth with TK-10 renal is 131%; in the test with ACHN renal it was 46.9%; in the test on CAKI-1 renal it was 91.9%; in the test on A498 renal, 122%; with CCRF-CEM leukemia, 55.3%; with MOLT-4 leukemia, 57.3%.
Regarding `Cn1ccnc1C(=O)/C=C/c1ccc(C(=O)Nc2nc3ccccc3[nH]2)cc1`, the growth with HCT-15 colon was 24.3%; with HT29 colon it was 8.78% (active); in the test on SNB-75 CNS it was -17% (active); in the test with SNB-19 CNS, 41.1%; in the test with PC-3 prostate, 38.1%; with SK-MEL-5 melanoma, 83.1%. Besides, the growth is 74.7% in the test on UACC-62 melanoma; 11.5% with LOX IMVI melanoma; 89.7% in the test with SK-MEL-28 melanoma; 85.4% with SK-MEL-2 melanoma; 62.3% in the test with EKVX NSCLC; 51.7% with SN12C renal. The growth is 28.3% with UO-31 renal; 66.5% in the test with TK-10 renal; 49.3% in the test with ACHN renal; 18.6% with CAKI-1 renal; 51.1% with A498 renal; 15.4% in the test with CCRF-CEM leukemia. The growth with MOLT-4 leukemia is 45.2%.
As to `C[C@]12CC[C@H](O)CC1=CC[C@@H]1[C@@H]2CC[C@]2(C)C(c3cccnc3)=CC[C@@H]12`, the growth with HCT-15 colon is 56.8%; with HT29 colon, 24%; in the test on SNB-75 CNS, 52.4%; in the test on SNB-19 CNS, 72.7%; with U251 CNS it was 67%; with SK-MEL-5 melanoma, 25.9%. Further, the growth was 53.2% with UACC-62 melanoma; 74.5% with LOX IMVI melanoma; 33.8% in the test with SK-MEL-28 melanoma; 27.6% in the test on SK-MEL-2 melanoma; 38.8% with EKVX NSCLC; 91% in the test with SN12C renal. Also, the growth in the test on UO-31 renal is 36.9%; with TK-10 renal, 93.6%; in the test with ACHN renal, 61%; in the test on CCRF-CEM leukemia it was 51.3%; in the test with MOLT-4 leukemia it was 34.1%.
On to `CCCCc1n(Cc2ccc3ccccc3c2)cc[n+]1Cc1ccc2ccccc2c1`, for which the growth is 49.5% with HCT-15 colon; -34.4% (active) in the test on HT29 colon; -18% (active) with SNB-75 CNS; -22.9% (active) in the test on SNB-19 CNS; -46.5% (active) in the test on U251 CNS; -29.7% (active) in the test on PC-3 prostate. In addition, the growth in the test with SK-MEL-5 melanoma was -97.8% (active); in the test with LOX IMVI melanoma, -88.2% (active); in the test with SK-MEL-28 melanoma it was -55% (active); with EKVX NSCLC it was 14.4%; in the test on SN12C renal, -22.3% (active); with UO-31 renal, 18.9%. Also, the growth is -10.4% (active) in the test with TK-10 renal; 30% in the test with ACHN renal; 0.276% (active) with A498 renal; 6.82% (active) with CCRF-CEM leukemia; -17.5% (active) with MOLT-4 leukemia.
Consider `COc1ccc(/C=C/C(=O)c2cccc(NS(C)(=O)=O)c2)cc1`, for which the growth is 67.5% in the test on HCT-15 colon; 49.1% in the test on HT29 colon; 68.6% in the test on SNB-75 CNS; 87.9% in the test on SNB-19 CNS; 37.6% in the test with U251 CNS; 90.4% in the test on SK-MEL-5 melanoma. Moreover, the growth is 75% with LOX IMVI melanoma; 110% in the test with SK-MEL-28 melanoma; 114% with SK-MEL-2 melanoma; 94.6% with EKVX NSCLC; 82.8% with SN12C renal; 48.6% with UO-31 renal. The growth in the test on TK-10 renal was 92.2%; with ACHN renal it was 93.4%; in the test with A498 renal it was 101%; in the test with CCRF-CEM leukemia, 1.69% (active); with MOLT-4 leukemia, 40.8%.
